Measured values as given in ChEMBL document CHEMBL2218924, “A broad activity screen in support of a chemogenomic map for kinase signalling research and drug discovery” (Biochem J, 2013).

Columns and labels:
[1] = molecular target: Ribosomal protein S6 kinase beta-1 (Homo sapiens) (UniProt P23443); settings: at 1 µM
[2] = molecular target: Ribosomal protein S6 kinase beta-1 (Homo sapiens) (UniProt P23443); settings: at 10 µM
[3] = molecular target: Serine/threonine-protein kinase Nek6 (Homo sapiens) (UniProt Q9HC98); settings: at 1 µM
[4] = molecular target: Serine/threonine-protein kinase Nek7 (Homo sapiens) (UniProt Q8TDX7); settings: at 1 µM
[5] = molecular target: T1, Serine/threonine-protein kinase NLK (Homo sapiens) (UniProt Q9UBE8); settings: at 10 µM
T1 sequence (whole entry): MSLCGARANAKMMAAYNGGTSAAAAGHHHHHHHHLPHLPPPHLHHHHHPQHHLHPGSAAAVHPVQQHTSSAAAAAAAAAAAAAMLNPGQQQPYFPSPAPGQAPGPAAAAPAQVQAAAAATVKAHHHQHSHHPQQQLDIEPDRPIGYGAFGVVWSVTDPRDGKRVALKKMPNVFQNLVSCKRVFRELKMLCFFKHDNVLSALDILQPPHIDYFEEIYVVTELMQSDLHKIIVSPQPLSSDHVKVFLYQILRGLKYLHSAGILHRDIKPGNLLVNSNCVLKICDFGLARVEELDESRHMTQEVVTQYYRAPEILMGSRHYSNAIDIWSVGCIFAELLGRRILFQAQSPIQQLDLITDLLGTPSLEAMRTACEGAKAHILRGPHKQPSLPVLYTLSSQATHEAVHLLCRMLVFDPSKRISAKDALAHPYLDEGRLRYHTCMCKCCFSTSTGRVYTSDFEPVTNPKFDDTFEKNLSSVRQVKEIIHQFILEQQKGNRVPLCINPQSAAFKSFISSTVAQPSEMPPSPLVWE

[6] = molecular target: Serine/threonine-protein kinase Nek7 (Homo sapiens) (UniProt Q8TDX7); settings: at 10 µM
[7] = molecular target: Serine/threonine-protein kinase Nek6 (Homo sapiens) (UniProt Q9HC98); settings: at 10 µM
[8] = molecular target: T1, Serine/threonine-protein kinase NLK (Homo sapiens); settings: at 1 µM
[9] = molecular target: Serine/threonine-protein kinase PAK 2 (Homo sapiens) (UniProt Q13177); settings: at 1 µM
[10] = molecular target: Serine/threonine-protein kinase PAK 2 (Homo sapiens) (UniProt Q13177); settings: at 10 µM

Ribosomal protein S6 kinase beta-1 (Homo sapiens), sequence (P23443 whole entry, looked up): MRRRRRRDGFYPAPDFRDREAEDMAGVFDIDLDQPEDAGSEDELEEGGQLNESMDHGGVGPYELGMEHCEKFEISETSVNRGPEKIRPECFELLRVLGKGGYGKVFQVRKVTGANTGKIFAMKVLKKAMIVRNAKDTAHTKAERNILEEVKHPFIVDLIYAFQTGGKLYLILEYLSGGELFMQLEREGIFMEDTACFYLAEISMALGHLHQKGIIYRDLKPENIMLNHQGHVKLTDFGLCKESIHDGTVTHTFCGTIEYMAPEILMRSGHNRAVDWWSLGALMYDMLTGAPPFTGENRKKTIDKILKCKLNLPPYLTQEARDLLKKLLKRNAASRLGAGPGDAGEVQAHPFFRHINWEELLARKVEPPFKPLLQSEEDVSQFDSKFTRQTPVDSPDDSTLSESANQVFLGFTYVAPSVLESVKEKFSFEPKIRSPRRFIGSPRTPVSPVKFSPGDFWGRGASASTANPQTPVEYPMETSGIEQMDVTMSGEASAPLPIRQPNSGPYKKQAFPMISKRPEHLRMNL
Serine/threonine-protein kinase Nek6 (Homo sapiens), sequence (Q9HC98 whole entry): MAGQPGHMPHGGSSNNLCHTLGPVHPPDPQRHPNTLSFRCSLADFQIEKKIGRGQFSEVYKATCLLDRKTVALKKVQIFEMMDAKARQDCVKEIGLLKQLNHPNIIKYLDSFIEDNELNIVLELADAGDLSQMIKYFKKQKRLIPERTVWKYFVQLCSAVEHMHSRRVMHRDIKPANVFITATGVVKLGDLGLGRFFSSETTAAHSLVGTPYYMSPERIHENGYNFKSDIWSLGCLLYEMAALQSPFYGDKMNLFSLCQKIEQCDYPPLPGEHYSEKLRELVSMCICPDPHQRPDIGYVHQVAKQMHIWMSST
Serine/threonine-protein kinase Nek7 (Homo sapiens), sequence (Q8TDX7 whole entry, looked up): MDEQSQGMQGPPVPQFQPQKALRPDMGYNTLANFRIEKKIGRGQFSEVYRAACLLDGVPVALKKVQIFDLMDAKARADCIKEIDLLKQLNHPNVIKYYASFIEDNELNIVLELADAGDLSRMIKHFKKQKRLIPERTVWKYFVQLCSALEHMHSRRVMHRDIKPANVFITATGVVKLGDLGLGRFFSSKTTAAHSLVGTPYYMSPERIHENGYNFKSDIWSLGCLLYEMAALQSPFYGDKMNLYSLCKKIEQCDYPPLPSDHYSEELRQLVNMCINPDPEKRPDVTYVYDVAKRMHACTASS
Serine/threonine-protein kinase PAK 2 (Homo sapiens), sequence (Q13177 whole entry): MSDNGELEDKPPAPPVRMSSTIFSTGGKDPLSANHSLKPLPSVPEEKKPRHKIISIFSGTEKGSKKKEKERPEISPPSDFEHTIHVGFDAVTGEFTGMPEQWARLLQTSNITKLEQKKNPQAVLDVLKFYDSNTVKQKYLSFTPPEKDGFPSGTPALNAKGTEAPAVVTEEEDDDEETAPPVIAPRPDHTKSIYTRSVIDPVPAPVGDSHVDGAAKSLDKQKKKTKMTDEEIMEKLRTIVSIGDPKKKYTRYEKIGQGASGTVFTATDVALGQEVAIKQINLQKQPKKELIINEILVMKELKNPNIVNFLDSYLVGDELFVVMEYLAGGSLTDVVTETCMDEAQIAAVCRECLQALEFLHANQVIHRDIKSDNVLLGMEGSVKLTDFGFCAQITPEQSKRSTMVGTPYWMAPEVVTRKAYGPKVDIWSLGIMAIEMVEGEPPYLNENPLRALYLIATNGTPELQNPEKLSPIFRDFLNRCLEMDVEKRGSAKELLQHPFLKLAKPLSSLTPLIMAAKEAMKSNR

Structure (SMILES) | residual activity [1] [%] | residual activity [2] [%] | residual activity [3] | residual activity [4] | residual activity [5] [%] | residual activity [6] | residual activity [7] [%] | residual activity [8] [%] | residual activity [9] [%] | residual activity [10] [%]
CCOc1nc(NC(=O)Cc2cc(OC)ccc2OC)cc(N)c1C#N | 140 | 100 | – | – | – | – | – | – | – | –
O=C(c1ccccc1)c1ccc(N2CCOCC2)cc1O | 77 | 53 | 92% (inactive) | 116% (inactive) | 63 | – | – | – | – | –
CC(C)[C@H](CO)Nc1nc(Nc2cc(N)cc(Cl)c2)c2ncn(C(C)C)c2n1 | 86 | 39 | – | – | – | – | – | – | – | –
Oc1cccc(-c2nc(N3CCOCC3)c3oc4ncccc4c3n2)c1 | 68 | 84 | – | 100% (inactive) | – | 96% (inactive) | – | – | – | –
NC(=O)c1ccc(-c2nc(-c3ccc4c(c3)OCCO4)c(-c3ccccn3)[nH]2)cc1 | 74 | 86 | – | – | – | – | – | – | – | –
COc1ccc(COc2ccc(Cc3cnc(N)nc3N)cc2OC)cc1 | 80 | 51 | – | – | – | – | – | – | – | –
Nc1ncnc2[nH]nc(Nc3ccc(F)cc3)c12 | 91 | 61 | 118% (inactive) | 100% (inactive) | 55 | 96% (inactive) | 106 | 93 | 106 | 109
O=C1Cc2c([nH]c3ccc(Br)cc23)-c2ccccc2N1 | 66 | 53 | – | 100% (inactive) | 54 | 94% (inactive) | – | 83 | 91 | 75
COc1cc2nccc(Oc3ccc(NC(=S)NC(=O)c4ccccc4C)cc3)c2cc1OC | 66 | 61 | 95% (inactive) | 98% (inactive) | 60 | 91% (inactive) | – | 81 | 98 | 87
O=c1cc(N2CCOCC2)oc2c1ccc1ccccc12 | 74 | 41 | 100% (inactive) | 103% (inactive) | 80 | 95% (inactive) | 106 | 108 | 97 | 89
COc1cc2ncnc(Nc3cccc(Cl)c3)c2cc1OC | 82 | 59 | 109% (inactive) | 102% (inactive) | – | 115% (inactive) | 117 | – | 126 | 111
COc1cc2c(cc1OC)-c1n[nH]c(Nc3cccc(F)c3)c1C2 | 63 | 79 | – | – | 17 | 113% (inactive) | – | 54 | – | –
O=C1NC(=O)C(c2c[nH]c3ccccc23)=C1c1c[nH]c2ccccc12 | 48 | 5 | 117% (inactive) | – | 71 | – | 127 | – | – | –
COc1cc2nccc(Oc3ccc(NC(=O)Nc4cc(C)on4)c(Cl)c3)c2cc1OC | 76 | 53 | – | 98% (inactive) | 42 | 103% (inactive) | – | 77 | – | –
NC(=O)Nc1sc(-c2ccc(F)cc2)cc1C(N)=O | 78 | 39 | 104% (inactive) | 102% (inactive) | 61 | 103% (inactive) | 106 | 89 | 93 | 71
CCN(CC)CCNC(=O)c1c(C)[nH]c(/C=C2\C(=O)Nc3ccc(Cl)cc32)c1C | 24 | 4 | – | – | – | – | – | – | – | –

Structure (SMILES) | residual activity [1] [%] | residual activity [2] [%] | residual activity [3] | residual activity [4] | residual activity [5] [%] | residual activity [6] | residual activity [7] [%] | residual activity [8] [%] | residual activity [9] [%] | residual activity [10] [%]
Cn1c2ccccc2c2c3c(c4c5ccccc5n(CCC#N)c4c21)CNC3=O | 1 | 4 | 93% (inactive) | 95% (inactive) | 41 | 80% (inactive) | 113 | 50 | 101 | –
O=C1Cc2c([nH]c3ccc([N+](=O)[O-])cc23)-c2ccccc2N1 | 106 | 103 | 115% (inactive) | 106% (inactive) | – | 104% (inactive) | 118 | – | 43 | 30
CC(C)(C)n1nc(Cc2cccc3ccccc23)c2c(N)ncnc21 | 118 | 96 | 94% (inactive) | 90% (inactive) | 15 | – | 116 | 44 | 98 | 49
O=C(O)/C=C/c1cc(Br)c(Br)c(Br)c1Br | 84 | 70 | 96% (inactive) | – | – | – | 86 | – | 97 | 95
Nc1ncnc2c1cnn2-c1ccccc1 | 84 | 63 | 99% (inactive) | 87% (inactive) | 80 | 85% (inactive) | – | 88 | – | 97
CC(C)c1nn(-c2c(Cl)cccc2Cl)c2nc(Cc3ccc(OCCO)cc3)[nH]c(=O)c12 | 81 | 59 | – | 87% (inactive) | 46 | 84% (inactive) | – | 88 | 88 | 69
O=C1NC(=O)c2c1c1c3ccccc3[nH]c1n1cncc21 | 68 | 28 | 98% (inactive) | 100% (inactive) | 72 | 86% (inactive) | 90 | 89 | 98 | 89
O=c1cc(N2CCNCC2)oc2c(-c3ccccc3)cccc12 | 69 | 65 | 80% (inactive) | 104% (inactive) | 77 | 95% (inactive) | – | 99 | 98 | 80
COc1ccc(-c2cnc3c(-c4ccsc4)cnn3c2)cc1 | 72 | 66 | – | – | – | – | – | – | – | –
Nc1ncnc2c1c(-c1ccc(Oc3ccccc3)cc1)cn2C1CCCC1 | 67 | 45 | 78% (inactive) | 97% (inactive) | 41 | 105% (inactive) | 99 | 81 | 98 | 61
O=S(=O)(NCCNC/C=C/c1ccc(Br)cc1)c1cccc2cnccc12 | 13 | 5 | – | – | – | – | – | – | – | –
COc1ccc2c(c1)c(C1=C(c3c[nH]c4ccccc34)C(=O)NC1=O)cn2CCCN(C)C | 22 | 2 | – | – | – | – | 107 | – | – | –
CCCC(=O)Oc1ccc2[nH]c(C(=O)c3cc4ccccc4[nH]3)cc2c1 | 104 | 91 | 89% (inactive) | 91% (inactive) | 108 | 93% (inactive) | – | 90 | 102 | 86
N#Cc1c(NC(=O)c2cccc3ccccc23)sc2c1CCCC2 | 91 | 68 | – | – | – | – | 93 | – | 93 | –
N#C/C(=C1/Nc2ccccc2S1)c1ccnc(NCCc2cccnc2)n1 | 72 | 39 | 119% (inactive) | – | – | – | – | – | – | –
